Drawing on PubChem BioAssay (EPA / NIEHS), this text covers outcome and AC50 for five compounds.

Records with an inconclusive call do not appear. Active and inactive are the calls of the source. Rule for the calls, unless noted: active = hit-call score of the fitted dose curve at least 0.9, where 1 is the maximum; inactive = score below 0.9.

Assay [1] deals with Nucleoli Translocation, AR (gene 367) (UniProt P10275). Description: UPITT_HCI_U2OS_AR_TIF2_Nucleoli_Antagonist: University of Pittsburgh U2OS Androgen Receptor-Transcriptional Intermediary Factor 2 (AR-TIF2) Antagonism High Content Imaging Assay for Nucleoli Translocation (AID 2283997; active = hit-call score of the fitted dose curve at least 0.9, where 1 is the maximum). The gist of the method: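 U2OS cells expressing RFP-tagged human AR and GFP-tagged TIF2 were imaged by high-content fluorescence microscopy for red AR signal in the nucleolar region. Compounds were screened at 20 uM final (0.2% DMSO), with activity fitted relative to DHT as baseline.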

For assay [2] the target is unchanged. Description: UPITT_HCI_U2OS_AR_TIF2_Nucleoli_Agonist: University of Pittsburgh U2OS Androgen Receptor-Transcriptional Intermediary Factor 2 (AR-TIF2) Agonism High Content Imaging Assay for Nucleoli Translocation (AID 2283998; active = hit-call score of the fitted dose curve at least 0.9, where 1 is the maximum). Summed up: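 RFP-AR / GFP-TIF2 cells; cpds diluted in serum-free medium; single-point screen 20 uM final (0.2% DMSO), actives confirmed in triplicate; conc-response 0.195–50 uM final (0.5% DMSO). Readout: nucleolar red fluorescence, positive direction vs DMSO.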

Assay [3] deals with Ratio of Nucleoli Translocation and Cytoplasm, AR (gene 367) (UniProt P10275). Description: UPITT_HCI_U2OS_AR_TIF2_Nucleoli_Cytoplasm_Ratio_Antagonist: University of Pittsburgh U2OS Androgen Receptor-Transcriptional Intermediary Factor 2 (AR-TIF2) Antagonism High Content Imaging Assay for Ratio of Nucleoli Translocation and Cytoplasm (AID 2283999; active = hit-call score of the fitted dose curve at least 0.9, where 1 is the maximum;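 note: antagonists lower the DHT-driven ratio of nucleolar to cytoplasmic red signal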). Summed up:
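Human osteosarcoma U2OS line, AR fused to RFP, coactivator TIF2 fused to GFP. Cpds 20 uM final, 0.2% DMSO (screen); 0.195–50 uM final, 0.5% DMSO (CRC). Endpoint: nucleoli/cytoplasm red signal ratio, DHT as baseline, loss-of-signal antagonist mode.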

Assay [4] shares this target. Description: UPITT_HCI_U2OS_AR_TIF2_Nucleoli_Cytoplasm_Ratio_Agonist: University of Pittsburgh U2OS Androgen Receptor-Transcriptional Intermediary Factor 2 (AR-TIF2) Agonism High Content Imaging Assay for Ratio of Nucleoli Translocation and Cytoplasm (AID 2284000; active = hit-call score of the fitted dose curve at least 0.9, where 1 is the maximum;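 note: hits raise the red nucleolar to cytoplasm ratio above vehicle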). The gist of the method:
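U2OS cells expressing RFP-tagged human AR and GFP-tagged TIF2 were imaged by high-content fluorescence microscopy. The endpoint is the ratio of nucleolar to cytoplasmic red fluorescence, fitted for gain of signal relative to DMSO. Concentration-response spanned 0.195 to 50 uM final (0.5% DMSO).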

Assay [5] can be described thus: CCTE_Simmons_MITO_basal_resp_rate: CCTE's HepG2 Seahorse XF Respirometric Screening Assay at Basal Respiratory State, Simmons Lab (AID 2284001). To be noted: actives raise or lower the signal. The gist of the method: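 HepG2 cells were given test chemicals at 7 concentrations, 125 nM to 100 uM final, and oxygen consumption rate was read every 6 min (3 min mix, 3 min measure) over 72 min. Basal-phase OCR was fitted bidirectionally against DMSO.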

Assay [6] in a line: TOX21_TR_RXR_BLA_Agonist_Followup_viability: Viability Assessment in the Tox21 Thyroid Hormone Receptor beta Retinoid X Receptor alpha (RXRa) Agonism Beta-lactamase (BLA) Follow-Up Assay (AID 2283970; active = hit-call score of the fitted dose curve at least 0.9, where 1 is the maximum). The gist of the method: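 Cells: HEK293T RXRa-UAS-bla, 2,500/well; medium phenol red-free DMEM + 2% charcoal-stripped FBS; 16h, 37C/5% CO2; qHTS concentration series. Read: CellTiter-Glo luminescence (ATP); bidirectional fit, DMSO = baseline.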

Assay [7] deals with Retinoic acid receptor RXR-alpha (Homo sapiens) (UniProt P19793). Description: TOX21_TR_RXR_BLA_Antagonist_Followup_ratio: Tox21 Thyroid Hormone Receptor beta Retinoid X Receptor alpha (RXRa) Antagonism Beta-lactamase (BLA) Follow-Up Assay, Ratio (AID 2283972; active = hit-call score of the fitted dose curve at least 0.9, where 1 is the maximum). Summed up: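 Beta-lactamase reporter readout as cleaved/uncleaved substrate ratio (460:530 nm) after 2 h substrate loading at room temperature. GAL4-RXRa bla HEK293T cells were exposed 16 h at 37C to 11-point compound series; loss of signal scored against DMSO baseline.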

Assay [8] in a line: CCTE_Harrill_HTTr_Viability_DMEM_6hr: (Pilot) CCTE's 6-hour Cell Viability Assessment for the High-Throughput Transcriptomics (HTTr) Platform, in MCF-7 cells cultured in DMEM + 10% fetal bovine serum, Harrill Lab (AID 2283973). The gist of the method:
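MCF-7 cells in DMEM + 10% FBS, eight-point dilution series, 6 h exposure. Membrane integrity by propidium iodide exclusion with high-content imaging; bidirectional fit versus DMSO.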

Assay [9] in a line: CCTE_Harrill_HTTr_Viability_DMEM_12hr: (Pilot) CCTE's 12-hour Cell Viability Assessment for the High-Throughput Transcriptomics (HTTr) Platform, in MCF-7 cells cultured in DMEM + 10% fetal bovine serum, Harrill Lab (AID 2283974). The gist of the method: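 MCF-7 cells in DMEM + 10% FBS exposed 12 h to an eight-point dilution series; membrane integrity scored by propidium iodide exclusion with high-content imaging, bidirectional fitting versus DMSO.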

The nature of assay [10]: CCTE_Harrill_HTTr_Viability_DMEM_24hr: (Pilot) CCTE's 24-hour Cell Viability Assessment for the High-Throughput Transcriptomics (HTTr) Platform, in MCF-7 cells cultured in DMEM + 10% fetal bovine serum, Harrill Lab (AID 2283975). Summed up: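 MCF-7 cells in DMEM with 10% FBS exposed for 24 hours to an eight-point dilution series. Membrane integrity by propidium iodide exclusion with high content imaging; bidirectional fit against DMSO.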

The nature of assay [11]: CCTE_Harrill_HTTr_Viability_PRF_DMEM_6hr: (Pilot) CCTE's 6-hour Cell Viability Assessment for the High-Throughput Transcriptomics (HTTr) Platform, in MCF-7 cells cultured phenol red-free DMEM + 10% charcoal-stripped fetal bovine serum, Harrill Lab (AID 2283976). Summed up: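 MCF-7 cells in phenol red-free DMEM with 10% charcoal-stripped FBS exposed 6 hours to an eight-point dilution series. Propidium iodide exclusion imaged; curves fitted bidirectionally against DMSO.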

Assay [12] can be described thus: CCTE_Harrill_HTTr_Viability_PRF_DMEM_12hr: (Pilot) CCTE's 12-hour Cell Viability Assessment for the High-Throughput Transcriptomics (HTTr) Platform, in MCF-7 cells cultured in phenol red-free DMEM + 10% charcoal-stripped fetal bovine serum, Harrill Lab (AID 2283977). Summed up:
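MCF-7 cells in phenol red-free DMEM with 10% charcoal-stripped FBS exposed 12 hours to an eight-point dilution series. Viability assessed by high-content imaging of propidium iodide exclusion; bidirectional fit versus DMSO.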

Assay [13] can be described thus: TOX21_TR_RXR_BLA_Antagonist_Followup_viability: Viability Assessment in the Tox21 Thyroid Hormone Receptor beta Retinoid X Receptor alpha (RXRa) Antagonism Beta-lactamase (BLA) Follow-Up Assay (AID 2283979; active = hit-call score of the fitted dose curve at least 0.9, where 1 is the maximum). Summed up: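 RXRa-UAS-bla HEK293T cells seeded 2,500/well in phenol red-free DMEM with 2% charcoal-stripped FBS, attached 5 h, then exposed to compounds at 11 concentrations in triplicate for 16 h at 37C/5% CO2. Viability read by CellTiter-Glo ATP luminescence; bidirectional fit versus DMSO.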

Assay [14] is described as follows: CCTE_Harrill_HTTr_Viability_PRF_DMEM_24hr: (Pilot) CCTE's 24-hour Cell Viability Assessment for the High-Throughput Transcriptomics (HTTr) Platform, in MCF-7 cells cultured in phenol red-free DMEM + 10% charcoal-stripped fetal bovine serum, Harrill Lab (AID 2283980). The gist of the method:
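MCF-7 cells in phenol red-free DMEM with 10% charcoal-stripped FBS, eight-point dilution series, 24 h exposure. Membrane integrity by propidium iodide exclusion with high content imaging; bidirectional fit vs DMSO.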

Assay [15] can be described thus: CCTE_Harrill_HTTr_Apoptosis_DMEM_6hr: (Pilot) CCTE's 6-hour Apoptosis Assessment for the High-Throughput Transcriptomics (HTTr) Platform, in MCF-7 cells cultured in DMEM + 10% fetal bovine serum, Harrill Lab (AID 2283981). Summed up:
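Caspase-3/7 activation read by high content imaging with CellEvent Caspase 3/7 Green in MCF-7 cells (DMEM + 10% FBS), 6 h after dosing; eight-point dilution series. Bidirectional fitting relative to DMSO baseline.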

Assay [16] can be described thus: CCTE_Harrill_HTTr_Apoptosis_DMEM_12hr: (Pilot) CCTE's 12-hour Apoptosis Assessment for the High-Throughput Transcriptomics (HTTr) Platform, in MCF-7 cells cultured in DMEM + 10% fetal bovine serum, Harrill Lab (AID 2283982). Summed up: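 MCF-7 cells in DMEM + 10% FBS, exposed 12 h to an eight-point dilution series; caspase-3/7 activation imaged with CellEvent Green. Bidirectional fit versus DMSO.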

A short description of assay [17]: CCTE_Harrill_HTTr_Apoptosis_DMEM_24hr: (Pilot) CCTE's 24-hour Apoptosis Assessment for the High-Throughput Transcriptomics (HTTr) Platform, in MCF-7 cells cultured in DMEM + 10% fetal bovine serum, Harrill Lab (AID 2283983). The gist of the method: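 MCF-7 cells in DMEM + 10% FBS, eight-point dilution series, 24 h exposure. Caspase-3/7 activation imaged by high-content imaging with CellEvent Caspase 3/7 Green. Bidirectional curve fitting against DMSO baseline.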

Assay [18] can be described thus: CCTE_Harrill_HTTr_Apoptosis_PRF_DMEM_6hr: (Pilot) CCTE's 6-hour Apoptosis Assessment for the High-Throughput Transcriptomics (HTTr) Platform, in MCF-7 cells cultured phenol red-free DMEM + 10% charcoal-stripped fetal bovine serum, Harrill Lab (AID 2283984). The gist of the method: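 MCF-7 cells in phenol red-free DMEM + 10% charcoal-stripped FBS, eight-point dilution series, 6 h exposure. Caspase-3/7 activation imaged by high-content imaging with CellEvent Caspase 3/7 Green; bidirectional fit versus DMSO baseline.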

The nature of assay [19]: CCTE_Harrill_HTTr_Apoptosis_PRF_DMEM_24hr: (Pilot) CCTE's 24-hour Apoptosis Assessment for the High-Throughput Transcriptomics (HTTr) Platform, in MCF-7 cells cultured in phenol red-free DMEM + 10% charcoal-stripped fetal bovine serum, Harrill Lab (AID 2283986). The gist of the method: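 MCF-7 cells in phenol red-free DMEM with 10% charcoal-stripped FBS, exposed 24 h across an eight-point dilution series. Caspase-3/7 activation imaged with CellEvent Green by high content imaging; bidirectional fitting against DMSO.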

Chain of Ratio of Nucleoli Translocation and Cytoplasm, AR (gene 367) (P10275 whole entry, looked up, the tested form may be a part): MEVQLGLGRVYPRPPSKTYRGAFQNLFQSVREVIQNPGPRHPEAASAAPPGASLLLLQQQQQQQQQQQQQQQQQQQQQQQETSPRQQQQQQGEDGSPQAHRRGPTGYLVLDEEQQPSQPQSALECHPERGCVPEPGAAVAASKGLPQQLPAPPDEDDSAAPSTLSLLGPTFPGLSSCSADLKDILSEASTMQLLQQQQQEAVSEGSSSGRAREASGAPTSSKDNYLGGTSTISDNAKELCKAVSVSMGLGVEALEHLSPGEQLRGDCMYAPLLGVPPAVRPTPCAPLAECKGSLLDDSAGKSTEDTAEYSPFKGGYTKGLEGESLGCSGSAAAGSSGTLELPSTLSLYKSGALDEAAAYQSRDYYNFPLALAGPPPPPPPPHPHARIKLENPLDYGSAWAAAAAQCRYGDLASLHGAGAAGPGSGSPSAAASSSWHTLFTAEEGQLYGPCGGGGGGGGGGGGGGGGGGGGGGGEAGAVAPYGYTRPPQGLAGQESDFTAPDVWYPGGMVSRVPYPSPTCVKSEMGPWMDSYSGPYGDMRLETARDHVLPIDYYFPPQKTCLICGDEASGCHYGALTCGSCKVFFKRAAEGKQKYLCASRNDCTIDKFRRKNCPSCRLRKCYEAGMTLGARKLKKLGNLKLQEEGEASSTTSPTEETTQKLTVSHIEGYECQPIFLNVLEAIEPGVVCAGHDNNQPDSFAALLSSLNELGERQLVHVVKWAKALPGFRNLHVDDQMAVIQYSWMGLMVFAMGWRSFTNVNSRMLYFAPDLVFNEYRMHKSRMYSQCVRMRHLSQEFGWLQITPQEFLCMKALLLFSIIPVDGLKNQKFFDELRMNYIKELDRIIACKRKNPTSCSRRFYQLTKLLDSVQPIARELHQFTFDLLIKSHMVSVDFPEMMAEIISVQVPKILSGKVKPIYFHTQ
Chain of Nucleoli Translocation, AR (gene 367) (P10275 whole entry, looked up): as the sequence (P10275 whole entry, looked up, the tested form may be a part) above
Chain of Retinoic acid receptor RXR-alpha (Homo sapiens) (P19793 whole entry, looked up, the tested form may be a part): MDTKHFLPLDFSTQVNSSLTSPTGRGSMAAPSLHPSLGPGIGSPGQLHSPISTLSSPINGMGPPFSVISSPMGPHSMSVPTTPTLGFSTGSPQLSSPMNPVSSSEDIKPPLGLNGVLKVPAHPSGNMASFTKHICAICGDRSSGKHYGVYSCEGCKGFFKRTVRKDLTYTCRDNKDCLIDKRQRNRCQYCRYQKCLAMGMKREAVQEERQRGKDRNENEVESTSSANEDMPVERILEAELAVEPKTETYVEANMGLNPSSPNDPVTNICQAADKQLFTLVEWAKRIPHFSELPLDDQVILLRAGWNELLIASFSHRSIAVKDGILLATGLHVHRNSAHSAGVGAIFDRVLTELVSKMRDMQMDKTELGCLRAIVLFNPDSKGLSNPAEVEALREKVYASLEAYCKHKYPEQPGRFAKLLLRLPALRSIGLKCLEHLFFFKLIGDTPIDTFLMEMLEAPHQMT

Turning to `CCCOC(=O)c1ccc(C(=O)OCCC)nc1`, the outcome in assay [1], in assay [2], in [3] and in assay [4] was inactive.
With `CCCCC(CC)CN1C(=O)C2C3C=CC(C3)C2C1=O` (stereo unspecified), the AC50 in assay [5] was 25.3 µM (active).
As to `COC(=O)c1ccc(I)cc1S(=O)(=O)NC(=O)Nc1nc(C)nc(OC)n1`, the compound was classed as inactive in [6].
With `C[C@]12CC[C@@H]3c4ccc(O)cc4C[C@@H](CCCCCCCCCS(=O)CCCC(F)(F)C(F)(F)F)[C@H]3[C@@H]1CC[C@@H]2O` (stereo partly specified), the outcome in assay [7], in [8], in assay [9], in assay [10], in assay [11] and in assay [12] was inactive. The call in [13], in assay [14], in assay [15], in assay [16], in assay [17] and in assay [18] was inactive. The result in assay [19], in assay [1], in assay [2] and in assay [4] was inactive.
Consider `O=C(O)C1(C(=O)Nc2ccc(Cl)cc2Cl)CC1`, for which the result in assay [1], in [2], in [4] and in assay [5] was inactive.
